According to PubChem BioAssay (NCI):
About 79,000 compounds went through this panel and 15% of them were active in at least one assay; those are over-represented in the sample as a whole. Cut-off read from the data, not from the text of the source: active = growth inhibition above about 70%; inactive = the rest.

What was measured:
[1] = NCI Yeast Anticancer Drug Screen. Data for the rad50 strain (AID 155);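 note: 0% = growth of vehicle-only cultures of the same strain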; settings: S. cerevisiae rad50 strain growth inhibition; at 50.0 µM; active compounds read high
In short: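 A DNA repair-deficient yeast mutant serves as the test organism; compound-induced growth inhibition is calculated against vehicle-treated cells.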

[2] = NCI Yeast Anticancer Drug Screen. Data for the mec2-1 strain (AID 157); settings: S. cerevisiae mec2-1 strain, at 50.0 µM, active compounds read high
In short: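 Readout is yeast growth inhibition, normalised to vehicle-treated controls, in the mec2-1 strain exposed to compound.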

[3] = NCI Yeast Anticancer Drug Screen. Data for the sgs1 mgt1 strain (AID 161);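 note: 0% = growth of cultures given vehicle only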; settings: S. cerevisiae sgs1 mgt1 strain, at 50.0 µM, active compounds read high
In short: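 Growth of a repair-deficient yeast mutant was monitored after compound treatment and expressed as inhibition relative to vehicle-treated cultures.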

[4] = NCI Yeast Anticancer Drug Screen. Data for the cln2 rad14 strain (AID 165);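 note: 0% = growth equal to vehicle treated cultures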; settings: S. cerevisiae cln2 rad14 strain, at 50.0 µM, active compounds read high
In short: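 Relative to vehicle controls, growth inhibition of compound-treated cln2 rad14 yeast was recorded.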

[5] = NCI Yeast Anticancer Drug Screen. Data for the bub3 strain (AID 167); settings: S. cerevisiae bub3 mutant strain, at 50.0 µM, active compounds read high
In short: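 Inhibition values come from growth of compound-treated mutant yeast normalised to vehicle-treated controls.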

[6] = NCI Yeast Anticancer Drug Screen. Data for the mlh1 rad18 strain (AID 175); settings: S. cerevisiae mlh1 rad18 strain growth inhibition; at 50.0 µM; active compounds read high
In short: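 Test agents were incubated with a yeast strain of defined genotype (DNA damage repair defect). Inhibition of growth was derived by comparison with vehicle-exposed cultures.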

Measured: growth inhibition

O=C(O)c1ccc([C@@H]2C(=O)N(O)[C@@H]3C=CC[C@@H]32)cc1
inactive: [1] -8.4% | [2] -12.8% | [3] -7.45% | [4] 19.7% | [5] -14.7% | [6] 8.25%

CS(=O)(=O)N1COC(=O)[C@@H]1c1ccccc1
inactive: [1] 1.25% | [2] 25.4% | [3] 7% | [4] -3% | [5] 11.2% | [6] 3.05%

CCCc1cc(=O)n(CCCc2ccccc2)c(=O)n1CCCc1ccccc1
inactive: [1] 10.3% | [2] -8.7% | [3] -8.95% | [4] -36.1% | [5] -3.65% | [6] 16%

CCCC1CC(=O)NC(=O)C1C(=O)OC(C)(C)C (centres undefined)
inactive: [1] -13.1% | [2] -0.2% | [3] -8.65% | [4] 11% | [5] 9.85% | [6] -47.4%

CCN(CC)CC(=O)Nc1c(C(N)=O)nnn1Cc1cc(Cl)c(C(=O)c2ccc(Cl)cc2)c(Cl)c1
inactive: [1] 41.8% | [2] -14.5% | [3] 5.15% | [4] 7.95% | [5] 15.9% | [6] -36.1%

CN(/N=C\c1ccccc1)C(c1ccccc1)N(C)/N=C/c1ccccc1 (centres undefined)
inactive: [1] -6.45% | [2] -8.3% | [3] 15.2% | [4] -11.7% | [5] -17.3% | [6] -2.8%

C1CC2N=NC1C21CC1.[Cl][Cu][Cl]
inactive: [1] 1.2% | [2] 1.7% | [3] -3.75% | [4] -8.15% | [5] 8.7% | [6] -10%

C/C(=N\NS(=O)(=O)c1ccc(C)cc1)c1c(C)noc1C
inactive: [1] -13.4% | [2] 7.55% | [3] 13.3% | [4] 3.85% | [5] 6.3% | [6] 13.3%

CCCCCCCCCCCCCCCCCCSCCCCCCCCCCCCCCCCCC
inactive: [1] 25.1% | [2] 2.75% | [3] -16.9% | [4] -20.4% | [5] -2.55% | [6] -17.6%

C/C(=N\NS(=O)(=O)c1ccc(C)cc1)P(=O)(O)O
inactive: [1] -6.85% | [2] -13.4% | [3] -24.7% | [4] 8.1% | [5] -16.1% | [6] 22.6%

CCC(CC)=NNS(=O)(=O)c1cccc2ccccc12
inactive: [1] 10.7% | [2] -12.4% | [3] -11.7% | [4] -15.7% | [5] -17.9% | [6] -0.1%

CCCN(CCC#N)C(=S)Nc1ccc(C)c(C)c1
inactive: [1] -13.1% | [2] -54.7% | [3] -3.1% | [4] -7.5% | [5] -41.6% | [6] -27.9%

Cc1ccccc1NC(=O)CSc1nnc(-c2ccc(N=Cc3ccc(Cl)cc3)cc2)o1
inactive: [1] -13.6% | [2] -30.9% | [3] 1.9% | [4] -4.75% | [5] -30% | [6] -17.8%

CCC1(C)C(=O)c2ccccc2N(C)C1=O (centres undefined)
inactive: [1] -5.55% | [2] -10.1% | [3] -9.5% | [4] -37.9% | [5] 5% | [6] -6.25%

O/N=C(/Cc1ccccc1)c1ccccc1
inactive: [1] 26.6% | [2] 33.6% | [3] 11.1% | [4] -17.1% | [5] 5.15% | [6] 17.8%

Fc1cccc(C2ON=C(c3ccccc3)N2C23CC4CC(CC(C4)C2)C3)c1 (centres undefined)
inactive: [1] 4.9% | [2] -1.85% | [3] 6.1% | [4] 36.8% | [5] -8.35% | [6] 33.9%

C1CCN(SN2CCCCC2)CC1
inactive: [1] -4.4% | [2] -15.7% | [3] -3.6% | [4] -13.2% | [5] 4.75% | [6] 5.7%

CCN(CC)CCOB(c1cccc2ccccc12)c1cccc2ccccc12
inactive: [1] 39.6% | [2] 24.4% | [3] 17.1% | [4] 26.8% | [5] -3.4% | [6] 43.8%

COC1OCC(OS(C)(=O)=O)C(OS(C)(=O)=O)C1OS(C)(=O)=O (centres undefined)
inactive: [1] -22.5% | [2] -6.1% | [3] -26.1% | [4] -55.2% | [5] -1% | [6] -2.85%

CCOC(=O)N1CCN(Cc2cc(=O)n3ccc(C)cc3n2)CC1
inactive: [1] 21.8% | [2] 2.8% | [3] 3.7% | [4] 12.5% | [5] 17.4% | [6] 22.1%

CC(Cc1nc2ccccc2[nH]1)Cc1nc2ccccc2[nH]1
inactive: [1] -7% | [2] 17.4% | [3] 7.1% | [4] 21.4% | [5] 2.3% | [6] 15.6%

Cc1ccc(S/C=C/C(=O)Nc2ccccc2)cc1
inactive: [1] -10.8% | [2] 13.4% | [3] 7.1% | [4] 43.1% | [5] 2.85% | [6] 5.6%

C#Cc1cccc(N=Cc2cc(Br)cc(OC)c2O)c1
inactive: [1] -23.4% | [2] -6.7% | [3] 1.3% | [4] 4.8% | [5] 5% | [6] 3.95%

CCOC(=O)C(=CNC(=S)Nc1ccccc1)C(=O)OCC
inactive: [1] -24.9% | [2] -22.9% | [3] -23.8% | [4] -17.1% | [5] -13.7% | [6] 2.2%

COC(=O)CCc1cc(=O)oc2c3c(cc(OC)c12)OC1OC(=O)CC31 (centres undefined)
inactive: [1] -24% | [2] -22.3% | [3] -19.1% | [4] 6.4% | [5] -20.1% | [6] -7.25%

O=C1c2ccccc2C(=O)N1NC1=NCCN1
inactive: [1] -12.6% | [2] -13.3% | [3] -13.1% | [4] 11.8% | [5] 5.5% | [6] -1.8%

CN(C)CCCNC(=O)c1cc(NC(=O)c2cc(NC(=O)c3cc(NC(=O)CCCn4ccc(CO)c4CO)cn3C)cn2C)cn1C
inactive: [1] 6.6% | [2] -8.6% | [3] -5.35% | [4] 31.6% | [5] 4.8% | [6] 8.35%

CCOc1ccc(CO)cc1
inactive: [1] 8.5% | [2] 0.2% | [3] 8.55% | [4] 34% | [5] -8.95% | [6] -38.8%

O=C1N=NC(=O)N1c1ccccc1
inactive: [1] -6.75% | [2] 4.3% | [3] 1% | [4] -22.2% | [5] -0.05% | [6] 2.35%

O=C(O)CS(=O)(=O)Cc1ccccc1
inactive: [1] -12.7% | [2] -9.85% | [3] -9.25% | [4] -60.6% | [5] -7.9% | [6] -6.5%

COc1cccc(-n2cnc3c(=O)[nH]cnc32)c1
inactive: [1] -18.7% | [2] -13.3% | [3] -10.9% | [4] -34.9% | [5] -5.65% | [6] -40%

O=C(COc1cccc(Cl)c1)Nc1cccc(S(=O)(=O)O)c1 (tested in a mixture with another compound)
inactive: [1] 5.15% | [2] -7.65% | [3] -12.8% | [4] -16.6% | [5] 2% | [6] 11.2%

CC(C)(C)c1cc(-c2cc(C(C)(C)C)nc(N)n2)nc(N)n1
inactive: [1] -4.9% | [2] -14.1% | [3] -14% | [4] -18.7% | [5] -35.3% | [6] -16.4%

O=S1(=O)CC(N2CCCCC2)C1
inactive: [1] -3.95% | [2] 2.05% | [3] 17.3% | [4] -40.9% | [5] -3% | [6] -13.3%

Cc1cccc(F)c1C
inactive: [1] 24.9% | [2] -14.5% | [3] 4.9% | [4] 6.1% | [5] 3.2% | [6] 7.25%

C=CCC(=S)NCCc1c[nH]c2ccccc12
inactive: [1] -12.2% | [2] 2.4% | [3] -5.5% | [4] 2.55% | [5] 11.8% | [6] -18.9%

CCCN(CCCC(NC(C)=O)C(=O)NCc1ccccc1)C(=O)NC (centres undefined)
inactive: [1] -11.1% | [2] -18.8% | [3] -28.4% | [4] 1.2% | [5] -4.65% | [6] -45.3%

CCC(C)Sc1nc2ccc(NC(=O)/C=C/C(=O)O)cc2s1 (centres undefined)
inactive: [1] 31.5% | [2] 10% | [3] 11.7% | [4] 15.7% | [5] 13.5% | [6] 16.1%

C=C[C@@]1(C)CC(=O)[C@]2(O)[C@@]3(C)[C@@H](O)CCC(C)(C)[C@@H]3[C@H](O)[C@@H](OC(C)=O)[C@@]2(C)O1
inactive: [1] 0.2% | [2] -4.4% | [3] -5.75% | [4] 9.2% | [5] -4.15% | [6] -68%
